Measured values as given in PubChem BioAssay AID493170 (National Center for Advancing Translational Sciences (NCATS), 2011).
Results filed as inconclusive are left out. Activity calls are given as the source filed them. Calls come from the whole dose curve; as a rule, active = well fitted inhibition curve with a large enough effect; inconclusive = small, poorly fitted or top-dose-only effect, or effect the other way; inactive = flat fitted curve, though single readings scatter.

The molecules below were run against Ubiquitin carboxyl-terminal hydrolase 2 (Homo sapiens) (UniProt O75604) (assay: Ub-rhodamine 110 based assay for inhibitors Ubiquitin-specific Protease USP2a). Conditions: USP2a Ub-rhodamine110 cleavage, fluorescence; series mostly up to 38.3 µM; activity change, negative = inhibition: at the top concentration.
Method in brief: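 Kinetic fluorescence (485/531 nm) read each minute over 7 min after adding Ub-Rhod110 (150 nM final) to USP2a (5 nM final). The enzyme had 30 min RT exposure to compounds beforehand in Tris pH 8.0 buffer with CaCl2, CHAPS and beta-ME.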
% is set by controls: 0 for no effect and ±100 for the full control effect; potency is the fitted concentration of half-maximal effect.
Note: nearly all actives have a fitted effect of over 50% in size.

Ubiquitin carboxyl-terminal hydrolase 2 (Homo sapiens), sequence (O75604 whole entry, looked up): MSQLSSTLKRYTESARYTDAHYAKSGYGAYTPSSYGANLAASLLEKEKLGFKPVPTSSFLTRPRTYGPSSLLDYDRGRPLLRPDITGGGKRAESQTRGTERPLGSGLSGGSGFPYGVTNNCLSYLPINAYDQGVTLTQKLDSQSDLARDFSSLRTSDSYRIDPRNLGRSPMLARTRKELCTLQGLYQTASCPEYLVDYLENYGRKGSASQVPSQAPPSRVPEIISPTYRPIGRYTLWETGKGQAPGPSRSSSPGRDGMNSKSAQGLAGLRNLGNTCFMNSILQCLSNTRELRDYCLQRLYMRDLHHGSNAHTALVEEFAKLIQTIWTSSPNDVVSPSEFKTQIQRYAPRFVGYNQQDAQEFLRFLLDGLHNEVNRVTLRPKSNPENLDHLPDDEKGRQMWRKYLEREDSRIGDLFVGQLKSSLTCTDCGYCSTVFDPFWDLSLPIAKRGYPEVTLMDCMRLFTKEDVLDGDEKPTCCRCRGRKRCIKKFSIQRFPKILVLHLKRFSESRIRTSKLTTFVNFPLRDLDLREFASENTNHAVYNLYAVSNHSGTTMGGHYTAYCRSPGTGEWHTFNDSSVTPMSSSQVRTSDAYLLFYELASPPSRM

Activity change, negative = inhibition, inactive:
Cc1onc(-c2ccccc2)c1C(=O)N1CCN(C)CC1 -5.26%
Cc1ccc(-c2c(C)n([O-])c3c([n+]2=O)CCC3)o1 -2.02%
Cc1cc(N2CCC(C(=O)NC3CC3)CC2)nc(-c2ccccc2)n1 -8.29%
COc1ccc(-c2nc3cc(NC(=O)Cc4ccc(OC)c(OC)c4)ccc3o2)cc1 3.85%
Cc1ccc(C(=O)C(=S)N2CCOCC2)cc1 7.4%
CCOc1ccc(NC(=O)N(CCCN2CCOCC2)Cc2cccnc2)cc1 3.46%
CCOc1ccccc1C(=O)N[C@H](C(=O)Nc1ccc(OC)c(S(=O)(=O)N2CCOCC2)c1)C(C)C -7.42%
COCc1c(C(=O)OCC(=O)c2c(N)n(CC(C)C)c(=O)n(C)c2=O)oc2ccccc12 -21.8%
Cc1nc2cc3ccccc3cc2c(=O)[nH]1 -20.4%
O=C(NCCC1=CCCCC1)C1CCCN(S(=O)(=O)c2cnc[nH]2)C1 (centres undefined) -14.8%
CNc1sc(C(=O)c2ccc(F)cc2)c(N)c1-c1nc2ccccc2s1 -5.39%
C=CC[C@H](CC(=O)N[C@H](CO)Cc1ccccc1)C(=O)N[C@H](COC(=O)[C@@H](CC=C)CC(=O)OC(C)(C)C)Cc1c[nH]c2ccccc12 -11.3%
Nc1nc(NCCO)nc(NCC2CCCO2)c1[N+](=O)[O-] (centres undefined) -7.49%
CC(=O)Nc1ccc(NC(=O)[C@@H](NC(=O)c2cccc(C)c2)C(C)C)cc1 -2.39%
CC(=O)Nc1ccc(Nc2cc(C)nc(Nc3ccc(NC(C)=O)cc3)n2)cc1 -6.62%
CCNc1sc(C(=O)c2cccs2)c(N)c1-c1nc2ccccc2s1 -4.43%
Cc1ccc(SCc2cc(=O)c3c(=O)n(-c4ccccc4)[nH]c3[nH]2)cc1 -19%
Cc1cc(C)c(NC(=O)C[N+](C)(C)CC(O)COc2cccc3ccccc23)c(C)c1 (centres undefined) -7.77%
Cc1c(O)c(CN2CCCC2)cc2c3c(c(=O)oc12)CCC3 2.28%
CC(=O)OCC(=O)Nc1ccc(Cl)cc1Cl -6%
C[C@](N)(Cc1ccc(O)c(O)c1)C(=O)O -6.04%
Cc1cc(C(=O)NCc2ccco2)on1 -27.9%
CCOc1ccc(CCn2c(-c3ccco3)nc3ccccc3c2=O)cc1OCC -9.5%
CCOc1ccc(NC(=O)c2cccc(-n3cnnn3)c2)cc1 1.58%
Cc1ccc(C2=[N+]([O-])C(C)N(O)C2(C)C)o1 (centres undefined) -1.97%
O=C(CCS(=O)(=O)c1ccc(Br)s1)NC1CCCC1 -7.53%
Nc1ccccc1S(=O)(=O)NC1=NCCCCC1 -5.26%
Cc1noc(/C=C/NCc2cccnc2)c1S(=O)(=O)N(C)CC(=O)N1CCc2ccccc21 -11.3%
CCOC(=O)C(=O)Nc1nc(-c2ccc3c(c2)CCN3C(=O)C2CC2)c(C)s1 -16.4%
c1ccc(-c2ccccc2OCCCN2CCOCC2)cc1 3.46%

Potency, active:
O=C(N/N=C/c1ccc(F)cc1)c1cc(-c2ccco2)nc2ccccc12 2 µM
O=C(Nc1ccc(Nc2ccncc2)cc1)c1ccc(Nc2ccnc3ccc([N+](=O)[O-])cc23)cc1 7.08 µM
O=C(/C=C/c1ccc(Cl)c([N+](=O)[O-])c1)Nc1ccc(N2CCCC2)cc1 12.6 µM
COc1ccc(Cc2nnc(NC(=O)Cc3cccs3)s2)cc1 1.41 µM
Oc1c(Cl)cc(Cl)c(Cl)c1Cc1c(O)c(Cl)cc(Cl)c1Cl 3.16 µM
CN(CC(=O)Nc1cccc2ccccc12)C(=O)c1ccc(NC(=O)CC#N)cc1 11.2 µM
O=C(/C=C\c1ccco1)c1ccc(NC(=O)c2ccco2)cc1 10 µM
Cc1ccccc1NC(=O)CSc1nnc(-c2ccco2)c(-c2ccco2)n1 10 µM
CC(=O)c1ccc2c(c1)C1C=CCC1C(C(=O)O)N2 (centres undefined) 10 µM
